Screening data: PubChem, Sanford-Burnham Center for Chemical Genomics
CYP2C19 inhib: human CYP2C19 inhibition. CYP2C19 Supersomes, luciferin-H EGE luminescence, 30 min. inhibition, % at 5 µM. P33261. 96,000 compounds, 21% hits;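 active = CYP2C19 inhibition above a set limit at 5 µM in the primary screen, cut at about 50% in these data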
CD11b adhes inh: CD11b/CD18-fibrinogen binding inhibition | 93,000 compounds, 0.54% hits | K562 CD11b/CD18 adhesion to fibrinogen, ATPlite luminescence; Mn2+ added to activate the integrin | inhibition, % at 10 µM;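 active = primary inhibition of 50% or more at 10 µM, then 40% or more on retest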
Target sequence (P05107 whole entry, looked up, other chains not shown): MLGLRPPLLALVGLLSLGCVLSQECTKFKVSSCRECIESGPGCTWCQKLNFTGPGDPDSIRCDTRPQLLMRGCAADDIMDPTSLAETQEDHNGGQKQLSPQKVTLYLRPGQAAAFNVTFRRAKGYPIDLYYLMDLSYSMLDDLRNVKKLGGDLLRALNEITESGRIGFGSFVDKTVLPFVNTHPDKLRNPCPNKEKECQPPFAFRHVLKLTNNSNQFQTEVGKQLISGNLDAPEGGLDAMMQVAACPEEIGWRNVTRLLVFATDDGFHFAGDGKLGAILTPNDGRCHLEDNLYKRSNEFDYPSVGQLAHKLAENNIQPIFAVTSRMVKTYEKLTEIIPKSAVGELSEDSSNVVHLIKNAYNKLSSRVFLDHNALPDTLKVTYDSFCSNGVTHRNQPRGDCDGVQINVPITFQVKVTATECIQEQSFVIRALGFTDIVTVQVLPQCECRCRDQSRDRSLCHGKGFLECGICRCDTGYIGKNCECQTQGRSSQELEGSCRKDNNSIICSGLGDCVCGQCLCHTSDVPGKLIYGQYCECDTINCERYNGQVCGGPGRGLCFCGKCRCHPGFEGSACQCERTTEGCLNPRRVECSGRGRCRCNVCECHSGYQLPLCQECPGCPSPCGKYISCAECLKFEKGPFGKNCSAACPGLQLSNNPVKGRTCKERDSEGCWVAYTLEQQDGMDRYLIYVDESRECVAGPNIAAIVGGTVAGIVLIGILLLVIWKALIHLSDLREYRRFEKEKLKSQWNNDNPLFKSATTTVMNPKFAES
CYP2C9 activ: activators of human CYP2C9. recombinant CYP2C9, luciferin-H conversion, luminescence; hits give high values; factor 1 = untreated enzyme, 0 = blocked. activation factor at 5 µM. 96,000 compounds, 1.4% hits;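 active = activation factor of 2 or more for CYP2C9 at a 5 µM dose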
CYP2C9 inh: inhibitors of human CYP2C9; CYP2C9 Supersomes, luciferin-H conversion, luminescence; 96,000 compounds, 20% hits; inhibition, % at 5 µM; AID 777;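 active = blocking of liver enzyme CYP2C9 beyond about 50% at 5 µM, limit read from the data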
CYP2C19 act: activators of human cytochrome P450 2C19. AID 1025. 96,000 tested, under 10 active. recombinant CYP2C19, luciferin-H EGE luminescence; hits give high values; 0 = fully inhibited enzyme, 1 = untreated enzyme. activation factor at 5 µM. P33261;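 active = activation factor of at least 2 at 5 µM in the primary screen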
CD11b adhes enh: increases human CD11b/CD18 adhesion to fibrinogen; P05107+P11215; K562 CD11b/CD18 adhesion to fibrinogen, ATPlite luminescence; activation, % at 10 µM; 93,000 compounds, 0.07% hits; AID 1499;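 active = 10 µM primary screen giving 50% or more activity, confirmed by 40% or more on retest at that dose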
Numbers stand for hits. An excerpt weighted towards active compounds, which were near 28% of everything screened.

O=C(N/N=C/c1c[nH]c2ccc(Br)cc12)c1ccn(Cc2ccc(Cl)cc2Cl)n1 was read as CYP2C19 inhib inactive, CYP2C9 activ inactive, CYP2C9 inh inactive and CYP2C19 act inactive.
Screening COc1ccc(CCC(=O)Nc2ccc(Br)cn2)cc1 returned CYP2C19 inhib 81.0, CD11b adhes inh inactive, CYP2C9 activ inactive, CYP2C9 inh inactive, CYP2C19 act inactive and CD11b adhes enh inactive.
`COc1ccc(-c2cc(C(F)(F)F)n3nc(C(=O)NCCCn4ccnc4)cc3n2)cc1` gave CYP2C19 inhib 83, CD11b adhes inh inactive, CYP2C9 activ inactive, CYP2C9 inh 98, CYP2C19 act inactive and CD11b adhes enh inactive.
Screening Cc1csc(=Nc2c(C)n(C)n(-c3ccccc3)c2=O)n1Cc1ccccc1 returned CYP2C19 inhib 82, CD11b adhes inh inactive, CYP2C9 activ inactive, CYP2C9 inh inactive, CYP2C19 act inactive and CD11b adhes enh inactive.
O=c1c2ccccc2sn1-c1ccccc1 was read as CYP2C19 inhib inactive, CD11b adhes inh inactive, CYP2C9 activ inactive, CYP2C9 inh 75, CYP2C19 act inactive and CD11b adhes enh inactive.
O=C(Nc1cccc2cccnc12)c1ccc(Br)o1 was read as CYP2C19 inhib inactive, CD11b adhes inh inactive, CYP2C9 activ 2.2, CYP2C9 inh inactive, CYP2C19 act inactive and CD11b adhes enh inactive.
COc1cc(CNCCc2ccc(S(N)(=O)=O)cc2)ccc1OCc1ccc(Cl)cc1 was read as CYP2C19 inhib 53, CD11b adhes inh inactive, CYP2C9 activ inactive, CYP2C9 inh inactive, CYP2C19 act inactive and CD11b adhes enh inactive.
N#C/C(=C/c1ccc(Sc2nc3ccccc3[nH]2)o1)c1ccccc1F was read as CYP2C19 inhib 95, CD11b adhes inh inactive, CYP2C9 activ inactive, CYP2C9 inh 90, CYP2C19 act inactive and CD11b adhes enh inactive.
Cc1sc2ncn(CC(=O)N(CC(=O)NC3CCCC3)Cc3cccs3)c(=O)c2c1C was read as CYP2C19 inhib inactive, CD11b adhes inh inactive, CYP2C9 activ inactive, CYP2C9 inh 56, CYP2C19 act inactive and CD11b adhes enh inactive.
Cc1cc(NCCCN2CCOCC2)n2c(nc3ccccc32)c1C#N was read as CYP2C19 inhib 51, CD11b adhes inh inactive, CYP2C9 activ inactive, CYP2C9 inh inactive, CYP2C19 act inactive and CD11b adhes enh inactive.
CCN(CC)C(=O)CSc1nnc(-c2ccc(F)cc2)n1N was read as CYP2C19 inhib inactive, CD11b adhes inh inactive, CYP2C9 activ inactive, CYP2C9 inh inactive, CYP2C19 act inactive and CD11b adhes enh inactive.
`Cc1ccc(C(=O)Oc2ccccc2N2C(=O)C3CCCCC3C2=O)cc1` (stereo unspecified) gave CYP2C19 inhib inactive, CD11b adhes inh inactive, CYP2C9 activ inactive, CYP2C9 inh inactive, CYP2C19 act inactive and CD11b adhes enh inactive.
Screening O=C(CCc1ccccc1)Nc1ccc(NC(=O)c2ccco2)cc1 returned CYP2C19 inhib 71.1, CD11b adhes inh inactive, CYP2C9 activ inactive, CYP2C9 inh 81.5, CYP2C19 act inactive and CD11b adhes enh inactive.
COc1ccc(CCn2c(=S)[nH]c3cc(C(=O)NCc4ccco4)ccc3c2=O)cc1OC was read as CYP2C19 inhib inactive, CD11b adhes inh inactive, CYP2C9 activ inactive, CYP2C9 inh 59.8, CYP2C19 act inactive and CD11b adhes enh inactive.
For CC(=O)c1cccc(N(C(=O)c2ccco2)C(C(=O)NC2CCCC2)c2ccncc2)c1 (stereo unspecified) the results were CYP2C19 inhib inactive, CD11b adhes inh inactive, CYP2C9 activ inactive, CYP2C9 inh inactive, CYP2C19 act inactive and CD11b adhes enh inactive.
COc1ccc(C(c2nnnn2Cc2ccc(F)cc2)N2CCN(c3ccccc3)CC2)cc1 (stereo unspecified) was read as CYP2C19 inhib inactive, CD11b adhes inh inactive, CYP2C9 activ inactive, CYP2C9 inh inactive, CYP2C19 act inactive and CD11b adhes enh inactive.
For Cc1cccc(OCC(=O)N2CCN(C(=O)c3cccs3)CC2)c1 the results were CYP2C19 inhib 61.5, CD11b adhes inh inactive, CYP2C9 activ inactive, CYP2C9 inh 59.0, CYP2C19 act inactive and CD11b adhes enh inactive.
Screening O=C(Nc1ccccc1N1CCCC1)c1ccc(Br)o1 returned CYP2C19 inhib 56.8, CD11b adhes inh inactive, CYP2C9 activ inactive, CYP2C9 inh 53.2, CYP2C19 act inactive and CD11b adhes enh inactive.
CCc1ccc(C(=O)c2ccccc2C(=O)O)s1 was read as CYP2C19 inhib inactive, CYP2C9 activ inactive, CYP2C9 inh inactive and CYP2C19 act inactive.
`Cc1cccc(C)c1OCC(=O)Nn1c(C)nc2ccccc2c1=O` gave CYP2C19 inhib inactive, CD11b adhes inh inactive, CYP2C9 activ inactive, CYP2C9 inh 63.9, CYP2C19 act inactive and CD11b adhes enh inactive.
For CCOCCCNC(=O)c1ccc2c(c1)OCO2 the results were CYP2C19 inhib inactive, CD11b adhes inh inactive, CYP2C9 activ inactive, CYP2C9 inh inactive, CYP2C19 act inactive and CD11b adhes enh inactive.
For Cc1oc(C)c2c(=O)ccc3c(c12)OC(N)=C(C#N)C3c1ccc(F)cc1 (stereo unspecified) the results were CYP2C19 inhib 50.1, CD11b adhes inh inactive, CYP2C9 activ inactive, CYP2C9 inh inactive, CYP2C19 act inactive and CD11b adhes enh inactive.
For Cc1ccnc2nc(C(=O)NCCc3ccc(F)cc3)nn12 the results were CYP2C19 inhib inactive, CD11b adhes inh inactive, CYP2C9 activ inactive, CYP2C9 inh inactive, CYP2C19 act inactive and CD11b adhes enh inactive.
O=C(COc1ccc(Cl)cc1Cl)Nc1noc2ccccc12 was read as CYP2C19 inhib inactive, CYP2C9 activ inactive, CYP2C9 inh inactive and CYP2C19 act inactive.
Cc1ccc(CNC(=O)CSc2nc(C)cc(C)c2C#N)cc1 was read as CYP2C19 inhib 56.8, CD11b adhes inh inactive, CYP2C9 activ inactive, CYP2C9 inh inactive, CYP2C19 act inactive and CD11b adhes enh inactive.
Cc1ccc(C(=O)N[C@H](C(=O)OCC(=O)NC2CCS(=O)(=O)C2)C(C)C)cc1 (stereo partly specified) was read as CD11b adhes inh inactive and CD11b adhes enh inactive.
`CCC(CO)[n+]1c(C)cc(/C=C2\Sc3ccccc3N2Cc2ccccc2)cc1C` (stereo unspecified) gave CD11b adhes inh 103.0 and CD11b adhes enh inactive.
COC(=O)c1sc(S(=O)(=O)N2CCN(c3ccccc3)CC2)c(C(=O)OC)c1C was read as CYP2C19 inhib 88.6, CD11b adhes inh inactive, CYP2C9 activ inactive, CYP2C9 inh 77.8, CYP2C19 act inactive and CD11b adhes enh inactive.
Screening O=S(=O)(NCCSc1nnnn1-c1ccccc1)c1cccs1 returned CYP2C19 inhib 99, CD11b adhes inh inactive, CYP2C9 activ inactive, CYP2C9 inh inactive, CYP2C19 act inactive and CD11b adhes enh inactive.
